The supplement of paper PMC9262897, “Low-cost anti-mycobacterial drug discovery using engineered E. coli” (Nature Communications, 2022)
Counter-ions that a name gives are not always drawn. ± gives the standard deviation of the averaged measurements.

Tests used:
Experiment in all cases: growth (OD600 after 10 h); higher = more growth (less inhibition)
[1] = system: E. coli TESEC Alr+ wild-type control; settings: compound 0.1 mM; raw OD600 reference: median of DMSO wells 0.241, cell-free background 0.041
Procedure: (§1)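 TESEC Mtb Alr E. coli, or the Alr+ wild-type control, in 384-well plates with Prestwick library compounds at 0.1 mM and 1% DMSO, across arabinose induction levels of 1E3 to 1E7 nM. Growth is read as OD600 after 10 h at 37 °C in triplicate biological replicates.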

[2] = system: E. coli TESEC Mtb Alr; settings: compound 0.1 mM
Procedure: as §1

[3] = system: E. coli TESEC Mtb Asd; settings: compound 0.1 mM
Procedure: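 TESEC E. coli strains in which the native enzyme is deleted and replaced by arabinose-inducible Mtb Asd, DapB, CysH or TrpD, each grown in its selective medium. Strains were screened against the Prestwick library at 0.1 mM and 1% DMSO in 384-well format at low and high arabinose induction. Growth is read as OD600 after 10 h in triplicate.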

[4] = system: E. coli TESEC Mtb Alr; settings: compound 0.1 mM; remark: listed apart in the source
Procedure: (§2)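 TESEC Mtb Alr E. coli (ΔaraC ΔtolC ΔentC Δalr ΔdadX, arabinose-inducible Mtb Alr) or the Alr+ wild-type control strain, grown in defined M9-fructose medium without D-alanine in 96-well plates with Prestwick library compounds at 0.1 mM and 1% DMSO. Low Alr induction is 0.1 µM arabinose and high induction is 10 mM arabinose.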

[5] = system: E. coli TESEC Alr+ wild-type control; settings: compound 0.1 mM; raw OD600 reference: median of DMSO wells 0.49, cell-free background 0.052
Procedure: as §2

[6] = arabinose 1000 nM, raw OD600 reference: median of DMSO wells 0.294, cell-free background 0.041
[7] = arabinose 10000 nM, raw OD600 reference: median of DMSO wells 0.264, cell-free background 0.041
[8] = arabinose 100000 nM, raw OD600 reference: median of DMSO wells 0.201, cell-free background 0.041
[9] = arabinose 1000000 nM, raw OD600 reference: median of DMSO wells 0.193, cell-free background 0.041
[10] = arabinose 10000000 nM, raw OD600 reference: median of DMSO wells 0.146, cell-free background 0.041
[11] = arabinose induction (level): High, raw OD600 reference: median of DMSO wells 0.331, cell-free background 0.041
[12] = arabinose induction (level): Low, raw OD600 reference: median of DMSO wells 0.417, cell-free background 0.041
[13] = arabinose 100 nM, raw OD600 reference: median of DMSO wells 0.413, cell-free background 0.052
[14] = arabinose 10000000 nM, raw OD600 reference: median of DMSO wells […], cell-free background 0.052

| SMILES | growth [1] | growth [2, 6] | growth [2, 7] | growth [2, 8] | growth [2, 9] | growth [2, 10] | growth [3, 11] | growth [3, 12] | growth [4, 13] | growth [4, 14] | growth [5] |
| --- | --- | --- | --- | --- | --- | --- | --- | --- | --- | --- | --- |
| CNC(=O)c1c(I)c(C(=O)NCC(=O)Nc2c(I)c(C(=O)O)c(I)c(C(=O)NCCO)c2I)c(I)c(N(C)C(C)=O)c1I [Ioxaglic acid] | 0.239 ± 0.0087 | 0.2972 ± 0.0024 | 0.28 ± 0.0056 | 0.219 ± 0.0065 | 0.215 ± 0.015 | 0.139 ± 0.0059 | 0.343 ± 0.027 | 0.359 ± 0.048 | 0.426 ± 0.0094 | 0.3518 ± 0.0018 | – |
| COc1cc(OC)c(C(=O)CCCN2CCCC2)c(OC)c1 [Buflomedil hydrochloride] | 0.238 ± 0.0082 | 0.296 ± 0.0094 | 0.269 ± 0.0091 | 0.201 ± 0.04 | 0.189 ± 0.0075 | 0.146 ± 0.0076 | 0.274 ± 0.033 | 0.335 ± 0.064 | 0.407 ± 0.0067 | 0.345 ± 0.0037 | – |
| CCN(CC)CCNc1ccc(CO)c2sc3ccccc3c(=O)c12 [Hycanthone] | 0.0743 ± 0.0024 | 0.0851 ± 0.0084 | 0.0559 ± 0.00057 | 0.1 ± 0.0034 | 0.0552 ± 0.00075 | 0.0769 ± 0.0069 | 0.0901 ± 0.025 | 0.075 ± 0.0065 | 0.365 ± 0.042 | 0.232 ± 0.033 | 0.377 ± 0.0077 |
| O=S(=O)(O)c1cc(O)ccc1O [Ethamsylate] | 0.252 ± 0.0066 | 0.311 ± 0.0039 | 0.258 ± 0.0087 | 0.206 ± 0.018 | 0.182 ± 0.0086 | 0.13 ± 0.0042 | 0.211 ± 0.034 | 0.391 ± 0.0046 | 0.41 ± 0.015 | 0.344 ± 0.022 | – |
| CC(C)(Oc1ccc(C2CC2(Cl)Cl)cc1)C(=O)O (stereo not given) [Ciprofibrate] | 0.205 ± 0.046 | 0.263 ± 0.0056 | 0.273 ± 0.0078 | 0.154 ± 0.004 | 0.187 ± 0.016 | 0.123 ± 0.0026 | 0.26 ± 0.032 | 0.303 ± 0.051 | 0.43 ± 0.0055 | 0.312 ± 0.016 | 0.515 ± 0.079 |
| Nc1nc(F)nc2c1ncn2[C@@H]1O[C@H](CO)[C@@H](O)[C@@H]1O [Fludarabine] | 0.207 ± 0.0038 | 0.216 ± 0.0082 | 0.241 ± 0.0025 | 0.168 ± 0.011 | 0.185 ± 0.0037 | 0.133 ± 0.0056 | 0.272 ± 0.031 | 0.222 ± 0.035 | 0.411 ± 0.0067 | 0.31 ± 0.004 | – |
| Cc1cc(C2CCCCC2)n(O)c(=O)c1 [Ciclopirox ethanolamine] | 0.04347 ± 0.00021 | 0.04303 ± 5.8e-05 | 0.03957 ± 0.00035 | 0.0447 ± 0.00064 | 0.03987 ± 0.00012 | 0.0504 ± 0.00059 | 0.0544 ± 0.0014 | 0.0525 ± 0.0041 | 0.0481 ± 0.00095 | 0.0634 ± 0.0046 | – |
| CC(=O)[C@H]1CC[C@H]2[C@@H]3C[C@H](C)C4=CC(=O)CC[C@]4(C)[C@H]3[C@@H](O)C[C@]12C [Medrysone] | 0.122 ± 0.0039 | 0.162 ± 0.0096 | 0.2463 ± 0.002 | 0.1231 ± 0.00055 | 0.112 ± 0.003 | 0.138 ± 0.0029 | 0.217 ± 0.02 | 0.385 ± 0.041 | 0.399 ± 0.0044 | 0.213 ± 0.018 | – |
| COc1ccc(C(=O)NCc2ccc(OCCN(C)C)cc2)cc1OC [Itopride] | 0.241 ± 0.0038 | 0.298 ± 0.0084 | 0.268 ± 0.011 | 0.229 ± 0.029 | 0.176 ± 0.0056 | 0.159 ± 0.0051 | 0.303 ± 0.083 | 0.365 ± 0.11 | 0.407 ± 0.015 | 0.349 ± 0.0081 | – |
| CC(C)(Oc1ccc(Cl)cc1)C(=O)O [Clofibric acid] | 0.253 ± 0.0056 | 0.313 ± 0.011 | 0.256 ± 0.01 | 0.201 ± 0.015 | 0.171 ± 0.0038 | 0.154 ± 0.0039 | 0.443 ± 0.024 | 0.442 ± 0.025 | 0.404 ± 0.011 | 0.305 ± 0.011 | – |
| CC1CS(=O)(=O)CCN1/N=C/c1ccc([N+](=O)[O-])o1 (stereo not given) [Nifurtimox] | 0.04547 ± 0.00025 | 0.0539 ± 0.0037 | 0.04127 ± 0.00031 | 0.0564 ± 0.0035 | 0.0414 ± 0.00017 | 0.0554 ± 0.00081 | 0.212 ± 0.049 | 0.237 ± 0.017 | 0.0469 ± 0.00035 | 0.0644 ± 0.012 | – |
| NCCCCCC(=O)O [Aminocaproic acid] | 0.249 ± 0.0031 | 0.314 ± 0.019 | 0.257 ± 0.016 | 0.1768 ± 0.00047 | 0.172 ± 0.0099 | 0.161 ± 0.0086 | 0.47 ± 0.023 | 0.438 ± 0.028 | 0.407 ± 0.017 | 0.354 ± 0.025 | 0.463 ± 0.025 |
| CC1=Nc2ccc(Cl)cc2S(=O)(=O)N1 [Diazoxide] | 0.244 ± 0.013 | 0.276 ± 0.018 | 0.271 ± 0.0032 | 0.209 ± 0.04 | 0.189 ± 0.01 | 0.146 ± 0.0083 | 0.369 ± 0.022 | 0.412 ± 0.032 | 0.4111 ± 0.0032 | 0.365 ± 0.034 | – |
| CC(Oc1c(Cl)cccc1Cl)C1=NCCN1 (stereo not given) [Lofexidine] | 0.211 ± 0.008 | 0.27 ± 0.0089 | 0.259 ± 0.016 | 0.179 ± 0.015 | 0.172 ± 0.0071 | 0.139 ± 0.0016 | 0.261 ± 0.069 | 0.464 ± 0.093 | 0.406 ± 0.0098 | 0.331 ± 0.032 | – |
| CCC(=O)O[C@@H](O[P@](=O)(CCCCc1ccccc1)CC(=O)N1C[C@H](C2CCCCC2)C[C@H]1C(=O)O)C(C)C [Fosinopril] | 0.221 ± 0.007 | 0.33 ± 0.0063 | 0.25 ± 0.015 | 0.281 ± 0.018 | 0.0879 ± 0.0031 | 0.154 ± 0.0039 | 0.185 ± 0.013 | 0.351 ± 0.065 | 0.334 ± 0.044 | 0.0696 ± 0.00091 | 0.508 ± 0.076 |
| C[C@]1(Cn2ccnn2)[C@H](C(=O)O)N2C(=O)C[C@H]2S1(=O)=O [Tazobactam] | 0.249 ± 0.011 | 0.0404 ± 0.0022 | 0.0384 ± 0.0001 | 0.045 ± 0.0019 | 0.18 ± 0.015 | 0.074 ± 0.0014 | 0.405 ± 0.031 | 0.424 ± 0.022 | 0.245 ± 0.17 | 0.0826 ± 0.0045 | – |
| CN(C)CCC=C1c2ccccc2COc2ccccc21 [Doxepin hydrochloride] | 0.199 ± 0.018 | 0.245 ± 0.0099 | 0.262 ± 0.011 | 0.178 ± 0.0063 | 0.134 ± 0.0022 | 0.144 ± 0.0036 | 0.186 ± 0.034 | 0.326 ± 0.032 | 0.41 ± 0.0055 | 0.342 ± 0.046 | 0.472 ± 0.033 |
| O=C(CCNNC(=O)c1ccncc1)NCc1ccccc1 [Nialamide] | 0.237 ± 0.0061 | 0.28 ± 0.01 | 0.276 ± 0.0091 | 0.193 ± 0.018 | 0.208 ± 0.0031 | 0.144 ± 0.0023 | 0.237 ± 0.041 | 0.346 ± 0.062 | 0.431 ± 0.0058 | 0.337 ± 0.023 | – |
